Data as given in PMC4336329 (PLoS ONE, 2015).
The campaign covered roughly 310,000 compounds. About 14,000 (4.5%) showed an effect of 50% or more. The effect is printed as a negative number. For the sample, strong results were picked, then their nearest neighbours and some compounds at random.

The molecules below were run against human ether-à-go-go-related gene (hERG) potassium channel (human, UniProt Q12809) (assay: primary screen, population patch clamp on CHO cells stably expressing hERG; higher = less effect of the substance).
Chain of human ether-à-go-go-related gene (hERG) potassium channel (Q12809 whole entry, looked up): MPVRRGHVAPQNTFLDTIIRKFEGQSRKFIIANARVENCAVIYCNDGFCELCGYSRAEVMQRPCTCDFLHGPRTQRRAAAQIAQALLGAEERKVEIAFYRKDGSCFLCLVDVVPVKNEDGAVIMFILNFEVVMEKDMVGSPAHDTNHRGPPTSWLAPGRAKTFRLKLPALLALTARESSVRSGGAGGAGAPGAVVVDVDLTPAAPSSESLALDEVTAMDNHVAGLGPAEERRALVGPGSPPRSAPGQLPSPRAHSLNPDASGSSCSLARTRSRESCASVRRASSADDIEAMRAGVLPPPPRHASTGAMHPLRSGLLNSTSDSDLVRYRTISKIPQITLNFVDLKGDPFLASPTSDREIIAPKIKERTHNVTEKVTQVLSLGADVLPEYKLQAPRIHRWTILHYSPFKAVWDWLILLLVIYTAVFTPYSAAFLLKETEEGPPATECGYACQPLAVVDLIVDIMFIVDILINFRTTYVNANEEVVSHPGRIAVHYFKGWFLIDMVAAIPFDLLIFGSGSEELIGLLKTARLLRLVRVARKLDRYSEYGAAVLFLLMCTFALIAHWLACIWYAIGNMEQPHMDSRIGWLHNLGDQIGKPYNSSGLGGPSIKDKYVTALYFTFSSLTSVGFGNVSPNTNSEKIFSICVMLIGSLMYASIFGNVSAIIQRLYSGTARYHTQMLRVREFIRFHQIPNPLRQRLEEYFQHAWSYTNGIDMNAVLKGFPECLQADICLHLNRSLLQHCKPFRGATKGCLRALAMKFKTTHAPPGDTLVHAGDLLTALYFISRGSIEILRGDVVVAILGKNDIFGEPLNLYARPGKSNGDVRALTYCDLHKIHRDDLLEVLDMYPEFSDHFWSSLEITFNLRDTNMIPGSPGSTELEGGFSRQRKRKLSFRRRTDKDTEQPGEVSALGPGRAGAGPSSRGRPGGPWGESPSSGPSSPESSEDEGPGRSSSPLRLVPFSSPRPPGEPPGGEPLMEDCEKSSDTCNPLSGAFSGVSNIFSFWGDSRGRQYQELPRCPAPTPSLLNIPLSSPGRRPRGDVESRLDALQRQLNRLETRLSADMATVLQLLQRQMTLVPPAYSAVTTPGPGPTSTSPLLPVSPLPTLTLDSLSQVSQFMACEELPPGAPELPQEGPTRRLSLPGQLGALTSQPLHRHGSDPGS
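Note: peak tail current of the secondary pulse compared with the same well before compound.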

SMILES	hERG current change (%, negative = inhibition) at 10uM [%]
CC(=O)c1ccc(NC(=O)CSc2nnc3ccc(-c4ccccn4)nn23)cc1	-10.5
CN(C)CCN(Cc1ccccc1)c1ccccn1.Cl	-48.6
Cc1ccccc1-c1nc(CN2CCC(C(=O)NCCCN3CCOCC3)CC2)c(C)o1	-10.8
O=C(CSc1ccc(F)cc1)N1CCOCC1	16.2
O=C(c1cccc([N+](=O)[O-])c1)c1ccc2c(c1)OCCOCCOCCO2	-52.8
CCOC(=O)C1(Cc2ccccc2)CCN(Cc2ccc3cc(NC(C)=O)ccc3n2)CC1	-68.7
S=C(NCc1cccnc1)Nc1ccc(Oc2ccc(Cl)cc2)cc1	-0.652
COCCn1c(SCC(=O)NC2CCCCC2)nc2c(c1=O)SCC2	-11.2
CCCCC1(CCCC)C(=O)NC(=Nc2cccc(C)c2)NC1=O	0.0469
COC(=O)c1ccc(COc2ccc(CNCc3ccc(Cl)cc3)cc2)cc1	-0.414
Cc1cccc(Cn2c(Cc3ccccc3)nc3ccccc32)c1	-24.6
NC(=O)Nc1cc(Cl)ccc1Cl	2.21
COc1cccc(OC)c1OCCN1CCN(C(c2ccccc2)c2ccccc2)CC1	-72.7
CCOc1ccc(-n2c(SCc3cc(=O)oc4cc(C)c(C(C)C)cc34)nnc2-c2cccnc2)cc1	-37.2
COc1ccccc1C(c1nnnn1C(C)(C)C)N1CCN(C(=O)c2ccco2)CC1 (stereo not drawn)	-53.9
COc1cccc(CNC(=O)CCC2CCCN(C(=O)CCC(F)(F)F)C2)c1 (stereo not drawn)	-5.17
Cc1cc(NCCCn2ccnc2)n2ncc(-c3ccc(Cl)cc3)c2n1	-68
Fc1ccc2nc(N3CCCCC3)sc2c1	5.89
CC(Cc1n[nH]c(=S)n1N)c1ccccc1 (stereo not drawn)	19.8
CCN1/C(=C/c2cccc[n+]2C)Sc2ccc(OC)cc21.[I-]	-67.3
Cc1ccccc1-c1nc(CN2CCC(C(=O)NCc3cccnc3)CC2)c(C)o1	-32.8

SMILES	hERG current change (%, negative = inhibition) at 10uM [%]
COc1ccc(CCN(C)Cc2c(O)ccc3cc(Br)ccc23)cc1OC	-59.5
Cc1ccc(NC(=O)[C@H](NC(=O)[C@@H]2Cc3ccccc3CN2)c2ccccc2)cc1C	-37.9
COc1cc(OC)cc(C(=O)NCCCCc2ccccc2)c1	-56
CN(C)S(=O)(=O)N1CCN(c2ccc([N+](=O)[O-])cc2)CC1	-76.7
CN(C(=O)COC(=O)c1ccc(-c2ccc(O)cc2)cc1)C1CCS(=O)(=O)C1 (stereo not drawn)	10.8
CCN(CC(=O)Nc1ccc(OC)cc1)C(=O)c1ccc2c(=O)n3c(nc2c1)CCC3	9.77
CCCNc1c(NS(=O)(=O)c2c(F)c(F)c(F)c(F)c2F)c(=O)oc2ccccc12	-7.27
Cc1cc(C)n(-c2cccc(CN(C)Cc3nc(-c4cnccn4)no3)c2)n1	10.8
O=C(Nc1ccc(Br)cc1)NC1CCCCCCC1	2.29
CCCCCCC1NC(C(=O)O)CS1 (stereo not drawn)	-0.451
CCOC(=O)c1ccc(NC(=O)CN(C)S(=O)(=O)c2ccc(OC)cc2)cc1	6.82
CCOC(=O)C1CCN(C(=O)CNC(=O)c2nn(-c3ccc(OC)cc3)c(=O)c3ccccc23)CC1	-9.73
CCOCCCNCC(O)c1ccccc1.O=C(O)C(=O)O (stereo not drawn)	3.55
CCOC(=O)c1cnc2c(C(=O)OC)cccc2c1NCc1cccnc1	-70.5
Cn1nc(C(=O)NCCCN2CCCCC2)c2c1-c1ccccc1S(=O)(=O)C2	-0.878
C(=N\Nc1nc(N2CCOCC2)nc(N2CCOCC2)n1)/c1ccco1	30.2
NC(=O)C1CCN(C(=O)Cc2ccc(-c3ccccc3)cc2)CC1	1.65
Cc1ccc(S(=O)(=O)N(C)c2c(C)ccc(S(N)(=O)=O)c2C)cc1	-10.9
O=C(COC(=O)c1cccc2ccccc12)NCCCc1ccccc1	0.562
CC(=O)c1sc(NC(=O)C2CC(=O)N(Cc3ccccc3)C2)nc1-c1ccccc1 (stereo not drawn)	-15
CC(C)(C)C1CCC(OCC(O)CN2CCN(c3ccccc3)CC2)CC1.Cl (stereo not drawn)	1.42
